A selection: hits, their analogues and other compounds. The true share with any hit is near 7.5%.
NPC1 promoter act: qHTS Assay for NPC1 Promoter Activators; 2.4% of 320,000 active; Huh7 NPC1 promoter luciferase reporter, 24 h; Potency, µM (titrated, usually from 9.22 µM), for the others: top-dose activation, usual class: activators; AID 485313, 2010; note: % of control where 0% means no effect; nearly all actives have a fitted effect of over 60% in size
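Stably transfected Huh7 (NPC1 promoter→luciferase), 1500 cells/well in Opti-MEM + 10% FBS, 2 h settle, then compound 24 h at 37 °C. Luminescence after 10 min with Amplite reagent.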
SMN2 splice up: qHTS Assay for Enhancers of SMN2 Splice Variant Expression; HEK293 SMN2-luciferase splicing reporter, luminescence, 30-36 h; Potency, µM (top dose mostly 46.1 µM), for inactives: top-dose activity change, positive = activation, usual class: activators; AID 1458, 2008; 2.8% of 210,000 active; note: % of control where 0% means no effect; nearly all actives have a fitted effect of over 55% in size
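HEK293 cells carry an SMN2 […]–luciferase reporter in which exon 7 inclusion puts luciferase in frame. Cells were plated 10-12 h before compound addition, then incubated 30-36 h at 37C. ONE-Glo luminescence was read; sodium butyrate at 4.5 mM final served as control.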
ELG1 genotoxic: qHTS screen for small molecules that induce genotoxicity in human embryonic kidney (HEK293T) cells expressing luciferase-tagged ELG1 | 1.3% of 330,000 active | HEK293T ELG1-luciferase reporter, luminescence, 16 h | Potency, µM (highest dose often 46 µM), for inactives: at the highest dose activity change, positive = activation, hits mostly activators; note: % of control where 0% means no effect; nearly all actives have a fitted effect of over 60% in size
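Reporter readout depends on ELG1 protein level, which increases with genetic stress. After 16 hr compound exposure at 37 °C, luciferase activity was quantified using ONE-Glo.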
Luc counter: Counterscreen for Luciferase (Kinase-Glo TM) Inhibition; Kinase-Glo luciferase, ATP luminescence, 8 min; Luciferin 4-monooxygenase (Photuris pensylvanica), Q27757; AID 1379, 2008; 0.28% of 200,000 active; Potency, µM (titrated, usually from 38.3 µM), for the others: at the top dose activity change, negative = inhibition, most hits filed as inhibitors; note: % is set by controls: 0 for no effect and ±100 for the full control effect; nearly all actives have a fitted effect of over 60% in size
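Compound is pinned into ATP-containing buffer (10 uM ATP, imidazole pH 7.2, 7 mM MgCl2). Kinase-Glo luciferase reagent is then added. Light output is recorded following an 8-min room-temperature incubation.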
Rab9 prom act: qHTS Assay for Rab9 Promoter Activators; Huh7 Rab9 promoter-luciferase reporter, luminescence, 24 h; AID 485297, 2010; 2.8% of 320,000 active; Potency, µM (doses to about 9.22 µM), for the others: at the top dose activation, negative = inhibition, usual class: activators; note: % of control where 0% means no effect; nearly all actives have a fitted effect of over 60% in size
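Cell-based reporter: Huh7 stable for Rab9 promoter-driven luciferase, plated in reduced-serum medium with 10% FBS at 1500 cells/well, compound-treated 24 h at 37 °C, luminescence read after 10 min reagent.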
FLuc modulator: qHTS profiling assay for firefly luciferase inhibitor/activator using purifed enzyme and Km concentrations of substrates (counterscreen for miR-21 project); Luciferin 4-monooxygenase (Photinus pyralis), P08659; purified FLuc, Km substrates, luminescence inhibition; Potency, µM (series often up to 57.5 µM), inactives show at the top dose activity change, negative = inhibition, most hits filed as inhibitors; 6.9% of 360,000 active; AID 588342, 2011;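 note: plate controls were vehicle for no effect and reference inhibitor for full effect; nearly all actives have a fitted effect of over 55% in size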
Target sequence (P08659 whole entry, looked up): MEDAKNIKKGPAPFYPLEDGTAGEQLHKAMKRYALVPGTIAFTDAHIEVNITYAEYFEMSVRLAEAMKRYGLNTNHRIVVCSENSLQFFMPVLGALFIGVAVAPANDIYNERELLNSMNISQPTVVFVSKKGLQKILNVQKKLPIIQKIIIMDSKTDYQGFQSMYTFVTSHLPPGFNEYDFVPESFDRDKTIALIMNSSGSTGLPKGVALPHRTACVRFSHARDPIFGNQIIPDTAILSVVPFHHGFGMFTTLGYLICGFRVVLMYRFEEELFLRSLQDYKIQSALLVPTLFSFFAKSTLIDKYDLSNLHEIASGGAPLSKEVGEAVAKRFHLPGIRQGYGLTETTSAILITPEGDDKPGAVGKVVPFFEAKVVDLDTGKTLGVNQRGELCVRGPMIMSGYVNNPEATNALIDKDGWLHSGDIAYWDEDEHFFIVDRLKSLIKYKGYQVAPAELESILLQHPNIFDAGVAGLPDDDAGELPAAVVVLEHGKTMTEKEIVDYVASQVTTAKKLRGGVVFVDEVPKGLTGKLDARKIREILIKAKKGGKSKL
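Purified P. pyralis luciferase, 10 nM final, with Km-level 10 uM D-luciferin and 10 uM ATP in 50 mM Tris acetate pH 7.5, 10 mM Mg acetate, 0.01% Tween-20, 0.05% BSA; 6-point qHTS titration about 60 µM downward; luminescence read.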
Numbers without * were called inactive; ? = inconclusive; . = no result given; [ ] = another dose, or the depositor's remark. Calls come from the whole dose curve; as a rule, active = well fitted curve in the direction sought with a large enough effect; inconclusive = small, poorly fitted or top-dose-only effect, or another doubt; inactive = no such curve, though single readings can be large; an effect the other way counts as inactive or inconclusive. Potency is the fitted concentration of half-maximal effect.

SMILES | NPC1 promoter act | SMN2 splice up | ELG1 genotoxic | Luc counter | Rab9 prom act | FLuc modulator
COc1ccc(CCNC(=O)C(=O)NCC2OCCN2S(=O)(=O)c2cccs2)cc1 (stereo unspecified) | 3% | . | -14% | . | 6% | 1%
COc1cccc(OC(=O)c2cc3ccccc3oc2=O)c1 | 2% | -3% | 11% | -7% | -3% | 13µM*
O=C(O)CC(C(=O)O)N1C(=O)/C(=C/C=C/c2ccco2)SC1=S (stereo unspecified) | -1% | . | -1% | . | 0% | 12µM*
CCc1ccc(NC(=O)c2cc(C(C)=O)n3ccccc23)cc1 | . | . | . | . | . | 15µM*
CNc1nc(NCc2ccccc2)nc(N)c1[N+](=O)[O-] | -2% | . | 18µM* | . | -1% | 6%
Cc1ccc(Cl)cc1N1CCN(C(=O)CCCCCn2c(=O)[nH]c3ccccc3c2=O)CC1 | . | . | . | . | . | -3%
O=C(/C=C/c1ccc(OC2CSC2)cc1)c1ccc(Cl)cc1 | -4% | 5% | 6% | -2% | 0% | 11µM*
COc1ccccc1C(=O)Nc1ccc2c(c1)CN(C(=O)CSC)CC2 | 0% | . | 9% | . | 9% | 24µM*
CCc1ccc2nc(N(Cc3cccnc3)C(=O)Cc3ccccc3)sc2c1 | . | . | . | . | . | -11%
CN(C)c1ccc(N=c2sc3ccccc3n2C)cc1 | ? | -5% | 6.5µM* | -6% | ? | 6µM*
c1cc2c3c(c1)ccc1cccc(c13)C2 | . | -4% | . | . | . | .
C=C(CCC(=O)c1ccccc1)C(=O)c1ccccc1 | -4% | -20% | -16% | -1% | -8% | 17µM*
COc1ccc(C(=O)Nc2cccc(-c3ccc4nncn4n3)c2)cc1 | -3% | -5% | -6% | 1% | -4% | 17µM*
Cc1cc(N/N=C2/CCCc3ccccc32)nc2ccccc12 | 29% | -4% | -5% | -2% | ? | 7.6µM*
Cc1ccc(-c2cc(C(=O)NCC(c3ccccc3)N(C)C)c3ccccc3n2)o1 (stereo unspecified) | . | . | 2% | . | . | .
Cc1cccc(C(=O)Nc2sc3c(c2C(=O)O)CCC3)c1 | ? | . | 6% | . | 26% | 17µM*
O=Cc1cn(-c2ccccc2)nc1-c1ccccc1 | 4% | . | 0% | . | -1% | 12µM*
CC(=O)c1cccc(NC(=O)NNC(=O)c2ccc(-c3ccccc3)cc2)c1 | 5% | . | 3% | . | 3% | 8%
Oc1ccc(Br)cc1/C=N/Nc1ncc(-c2ccccc2)cn1 | -16% | -85% | 1% | 5% | -1% | -4%
CCOC(=O)c1ccccc1NC(=O)CSc1ccc(-c2sc(C)nc2C)nn1 | . | . | . | . | . | -13%
CCOc1ccc(C(=O)CSc2nnc(N)s2)cc1 | 2.5µM* | 12% | ? | -4% | 3.2µM* | 13µM*
CCCn1c(C)cc(C(=O)CSc2nc3nc(C)cc(C)n3n2)c1C | -1% | -18% | 0% | -2% | 0% | 21µM*
Cc1cccc(NC(=O)CCNS(=O)(=O)c2ccc3c(c2)CCCC(=O)N3)c1C | . | . | . | . | . | -3%
Cc1nn2c(N)c(C#N)cnc2c1-c1ccccc1 | 2% | 7% | ? | -1% | 8% | ?
Cc1ccc(C(CNS(=O)(=O)c2cc(F)ccc2F)N2CCN(C)CC2)cc1 (stereo unspecified) | 2% | . | 13% | . | 6% | 0%
Cc1ccc(O)c(NC(=O)c2cc(-c3ccccc3O)no2)c1 | . | . | . | . | . | 6%
CCCc1ccc(-c2cc(C(=O)NN3CCOCC3)c3ccccc3n2)cc1 | ? | ? | 8% | -6% | ? | 1.7µM*
